Inconclusive results are not listed. A call without a number means that no potency is given here. Active and inactive are the calls of the source. The call rests on the fitted dose curve; in most records, active means well fitted activation curve with a large enough effect; inconclusive means small, poorly fitted or top-dose-only effect; inactive means flat fitted curve, though single readings scatter.
Assay: Cell viability assay for measurement of the protective activity of small molecules against cell death caused by Zika virus infection in human astrocytoma cells
Conditions: SNB-19 Zika virus cytoprotection, ATP luminescence, 72 h; series mostly up to 46.1 µM
Source text: National Center for Advancing Translational Sciences [NCATS] Johns Hopkins University School of Medicine Florida State University Assay Overview: Zika virus infection causes cell death in certain cell types including human neural progenitor cells (hNPCs), astrocytes, and astrocytoma cell line (SNB-19). This cell viability assay measures the ATP content (level) in human astrocytoma cells (SNB-19) using a luminescence readout that is proportional to viable cell numbers. Decrease in the luminescence signal after Zika virus infection indicates the cell death caused by Zika virus. Small molecule inhibitors […] the decreased luminescence signal after Zika virus infection, indicating the protective effect of that small molecule on the cell death caused by Zika virus infection. This observed protective effect of small molecules against Zika virus induced cell death may result from inhibition of virus replication or cellular response to the virus infection.
Assay Protocol Summary: The medium for SNB-19 cells is composed of RPMI 1640 (ATCC, Cat.# 30-2001), 10% fetal bovine serum (FBS) (GE healthcare Life Sciences, Cat.# SH30071.03), and 1% Pen/Strep (Gibco, Cat.# 15140-122). The ATP content assay kit (PerkinElmer, Cat.# 6016731) was used to determine cell viability. The reagent was reconstituted and prepared as described by the manufacturer. Cells were seeded in 384- or 1536-well assay plates and cultured at 37 C with 5% CO2 for 16 to 20 hours. The typical cell seeding density in the 1536-well plate assay is 250 cells/well in 3ul medium for SNB-19 cells in tissue culture treated plates. Compounds were added to cells and incubated for one hour before addition of ZIKV solution to cells (2 FFU/cell). After incubation at 37 C with 5% CO2 for 72 hours, the reagent mixture of the ATP content assay kit was added to each well, followed by incubation at room temperature for 10 minutes. The luminescence intensity of the assay plates was measured using a ViewLux plate reader (PerkinElmer). […] The percentage inhibitions of the decreased cell viability by small molecule inhibitors were then calculated.

Question: For COc1ccc(C=CC(=O)Nc2ccccc2C(=O)O)cc1OC, which Potency is on record?
Answer: The Potency was “inactive”.

Question: With COc1cc(NC(C)CCCN)c2ncccc2c1 (stereo not given) as the molecule, how does the Potency read?
Answer: The Potency was 17.3 µM (active).

Question: For c1ccc2[nH]c(-c3cscn3)nc2c1, which Potency is on record?
Answer: Its Potency is “inactive”.

Question: For CN(C)c1ccc2cc(C(=O)N[C@@H](CCCN=C(N)CCl)C(=O)NCc3ccccc3)ccc2c1, which Potency is on record?
Answer: Its Potency is 4.35 µM (active).

Question: Which Potency does the source give for O=C(Nc1cc2cc[nH]c2cn1)c1ccccc1 here?
Answer: The Potency was “inactive”.

Question: Which Potency does the source give for CC(C(=O)O)c1ccc(-c2ccccc2)c(F)c1 (stereo not given) here?
Answer: Its Potency is “inactive”.

Question: For O=C(Nc1ncc([N+](=O)[O-])s1)c1cccs1, which Potency is on record?
Answer: Its Potency is “inactive”.

Question: Which Potency does the source give for O=c1c(-c2ccc(O)cc2)coc2cc(O)ccc12 here?
Answer: The Potency was “inactive”.

Question: For Cc1cccc(/C=C/c2ccccc2)n1, which Potency is on record?
Answer: The Potency was “inactive”.

Question: For COc1cccc(-c2cc(=O)c3ccccc3o2)c1N, which Potency is on record?
Answer: The Potency was “inactive”.

Question: For COc1ccc2nc(NC(=O)Nc3ccccc3)sc2c1, which Potency is on record?
Answer: Its Potency is “inactive”.

Question: Which Potency does the source give for CS(=O)(=O)c1ccc(-c2cn3ccccc3n2)cc1 here?
Answer: The Potency was “inactive”.

Question: Which Potency does the source give for CC(=O)Oc1cccc2c1C(=O)c1c(OC(C)=O)cc(C(=O)O)cc1C2=O here?
Answer: The Potency was “inactive”.

Question: For Cc1c(NC(=O)c2ccc(C(C)(C)C)cc2)cccc1-c1cn(C)c(=O)c(Nc2ccc(C(=O)N3CCOCC3)cc2)n1, which Potency is on record?
Answer: The Potency was 21.8 µM (active).

Question: With Nc1ncnc2c1ncn2[C@@H]1O[C@@H](CO)[C@H](O)[C@H]1O as the molecule, how does the Potency read?
Answer: Its Potency is “inactive”.

Question: For CC1(C)OC2=C(C(=O)c3ccccc3C2=O)[C@H](NCc2ccccc2)[C@H]1O, which Potency is on record?
Answer: The Potency was “inactive”.

Question: For NC(=O)c1cccc2[nH]c(-c3ccc([C@H]4CCCN4)cc3F)nc12, which Potency is on record?
Answer: The Potency was “inactive”.

Question: With O=S(=O)(O)c1ccc2nc(-c3ccccc3)[nH]c2c1 as the molecule, how does the Potency read?
Answer: Its Potency is “inactive”.

Question: For CCOCCOC(=O)/C=C/c1ccc(OC)cc1, which Potency is on record?
Answer: Its Potency is “inactive”.

Question: Which Potency does the source give for COc1ccnc2c1CCCCC2S(=O)c1nc2ccccc2[nH]1 (stereo not given) here?
Answer: The Potency was “inactive”.

Question: Which Potency does the source give for Cc1c(C(=O)O)c(O)cc2c1C(=O)c1c(O)c([C@@H]3O[C@H](CO)[C@@H](O)[C@H](O)[C@H]3O)c(O)c(O)c1C2=O here?
Answer: Its Potency is “inactive”.

Question: For O=C1C(Cl)=C(NCCN2CCOCC2)C(=O)c2ncccc21, which Potency is on record?
Answer: Its Potency is “inactive”.

Question: With O=C(Oc1ccccc1)c1cccc(C(=O)Oc2ccccc2)c1 as the molecule, how does the Potency read?
Answer: The Potency was “inactive”.

Question: For O=C(Nc1ccc([N+](=O)[O-])cc1Cl)c1cc(Cl)ccc1O, which Potency is on record?
Answer: Its Potency is 1.55 µM (active).

Question: With COCCn1c2c([n+](Cc3cnccn3)c1C)C(=O)c1ccccc1C2=O as the molecule, how does the Potency read?
Answer: Its Potency is “inactive”.

Question: Which Potency does the source give for O=c1c2ccccc2nc2n1CCc1c-2[nH]c2ccccc12 here?
Answer: Its Potency is “inactive”.

Question: Which Potency does the source give for O=C(Nc1ccc(C(=O)O)c(O)c1)c1ccccc1 here?
Answer: The Potency was “inactive”.

Question: Which Potency does the source give for C[C@@H]1CCN(C(=O)CC#N)C[C@H]1N(C)c1ncnc2[nH]ccc12 here?
Answer: Its Potency is “inactive”.

Question: With CCCCCCCCCCCC(=O)[O][Sn]([CH2]CCC)([CH2]CCC)[O]C(=O)CCCCCCCCCCC as the molecule, how does the Potency read?
Answer: The Potency was “inactive”.

Question: Which Potency does the source give for Cc1cc(O)c2c(c1)C(=O)c1cc(O)cc(O)c1C2=O here?
Answer: Its Potency is “inactive”.

Question: Which Potency does the source give for CCCS(=O)c1ccc2nc(NC(=O)OC)[nH]c2c1 (stereo not given) here?
Answer: The Potency was “inactive”.

Question: Which Potency does the source give for CCN1/C(=C/C=C/c2sc3ccccc3[n+]2CC)Sc2ccccc21 here?
Answer: The Potency was “inactive”.

Question: For Nc1ccc(O)c(C(=O)O)c1, which Potency is on record?
Answer: The Potency was “inactive”.

Question: Which Potency does the source give for O=C(O)CCC(=O)c1ccc(-c2ccccc2)cc1 here?
Answer: The Potency was “inactive”.

Question: With COc1cccc(-c2ccc(NC(=O)C3=C(C(=O)O)CCC3)c(F)c2)c1 as the molecule, how does the Potency read?
Answer: The Potency was “inactive”.

Question: With O=C1NC(=O)C(=Cc2ccc(-c3ccc(F)cc3)o2)S1 as the molecule, how does the Potency read?
Answer: Its Potency is “inactive”.

Question: Which Potency does the source give for CCCCCCOc1ccccc1C(N)=O here?
Answer: Its Potency is “inactive”.

Question: For O=C(O)[C@@H](c1ccc(OCc2ccc3ccccc3n2)cc1)C1CCCC1, which Potency is on record?
Answer: The Potency was “inactive”.

Question: With CN1CCN(c2cc3c(nn2)Oc2ccccc2N3C)CC1 as the molecule, how does the Potency read?
Answer: The Potency was “inactive”.

Question: For C[C@H](NC(=O)C(=O)Nc1ccccc1C(C)(C)C)C(=O)N[C@@H](CC(=O)O)C(=O)COc1c(F)c(F)cc(F)c1F, which Potency is on record?
Answer: The Potency was 0.489 µM (active).

Reference: PubChem BioAssay AID1224854 (National Center for Advancing Translational Sciences (NCATS), 2016)
